Results as given in PubChem BioAssay (NCATS).
Records with an inconclusive call do not appear. The source made the active and inactive calls. Calls follow the shape of the dose curve; as a rule, active = well fitted cell-killing curve with a large enough effect; inconclusive = small, poorly fitted or top-dose-only effect, or effect the other way; inactive = no such curve, though single readings can be large or run the other way.

Assay: Quantitative High-Throughput drug screen in 47 multiple myeloma cell lines against the NCATS MIPE library collection: ARD_JJKsccE7 cell viability assay (AID 1918929)
Conditions: ARD myeloma cell line viability, CellTiter-Glo, 48 h; series mostly up to 45.8 µM; viability: at the top concentration
From the text: PI: Beverly A. Mock Ph.D.
Laboratory of Cancer Biology and Genetics,
Center for Cancer Research, National Cancer Institute,
National Institute of Health, Bethesda, Maryland
Drug resistance and disease progression are common in multiple myeloma (MM) patients, underscoring the need for new therapeutic combinations. […] We hypothesized that effective combinations would reduce MYC expression and enhance p16 activity. […] These preclinical data identify potentially useful drug combinations for evaluation in drug-resistant MM and reveal potential mechanisms of combined drug sensitivity.
Described herein is the primary MIPE qHTS used to cherrypick compounds. Validated compounds were then further tested for potential synergistic activiy.
[1] Peat TJ, Gaikwad SM, Dubois W, Gyabaah-Kessie N, Zhang S, Gorjifard S, Phyo Z, Andres M, Hughitt VK, Simpson RM, Miller MA, Girvin AT, Taylor A, Williams D, D'Antonio N, Zhang Y, Rajagopalan A, Flietner E, Wilson K, Zhang X, Shinn P, Klumpp-Thomas C, McKnight C, Itkin Z, Chen L, Kazandijian D, Zhang J, Michalowski AM, Simmons JK, Keats J, Thomas CJ, Mock BA. Drug combinations identified by high-throughput screening promote cell cycle transition and upregulate Smad pathways in myeloma. Cancer Lett. 2023 Aug 1;568:216284. doi: 10.1016/j.canlet.2023.216284. Epub 2023 Jun 24. PMID: 37356470; PMCID: PMC10408729.
SEQUENCE No. (e.g., 1, 2, 3, etc.); […] (e.g., Cells, Incubation, Reagent, etc.); VALUE and DESCRIPTION.
1; Cells; 5 uL; white, solid bottom 1536-well Greiner assay plate.
2; Compounds; 23 nL; Kalypsis pin tool (Wako USA) equipped with a 1536-well pin head to transfer to the assay plates.
3; Incubation; 48 hours; 37C incubation.
4; Reagent;5uL; CellTiter Glo (Promega).
5; Detector; 425V; Luminescence; Viewlux PerkinElmer.
NOTES (numbers refer to Sequence numbers above)
1. The cell-based screening methods employed in this study were like those previously published. Briefly, the corresponding myeloma cell lines were screened in 1,536-well plates with 500 cells, 5-uL per well for inhibition of cell viability (assessed by measuring ATP levels with CellTiterGlo).
2. NCATS MIPE 4.0 library of approved and investigational drugs were added using the Kalypsis pin tool. Wells treated with DMSO only for 100% viability and media only wells for 0% viability were used as controls.
3. The assay plates were covered and incubated for 48 hours in a 37C, 5% CO2 incubator with controlled humidity.
4. After 48 hours, CellTilter-GloTM luminescent substrate mix (Promega) reagent was added to the assay plate and plates we incubated for 5 min at room temperature.
5. Signal was measured as median relative luminescence units on a ViewLux (PerkinElmer) multiplate reader.
[1] Heske CM, Davis MI, Baumgart JT, Wilson K, Gormally MV, Chen L, Zhang X, Ceribelli M, Duveau DY, Guha R, Ferrer M, Arnaldez FI, Ji J, Tran HL, Zhang Y, Mendoza A, Helman LJ, Thomas CJ. Matrix Screen Identifies Synergistic Combination of PARP Inhibitors and Nicotinamide Phosphoribosyltransferase (NAMPT) Inhibitors in Ewing Sarcoma. Clin Cancer Res. 2017 Dec 1;23(23):7301-7311. doi: 10.1158/1078-0432.CCR-17-1121. Epub 2017 Sep 12. PMID: 28899971; PMCID: PMC6636827.
Potency is read from the fitted curve at half-maximal effect.

For `CCCCCC[C@H]1C(=O)O[C@H](C)[C@H](NC(=O)c2cccc(NC=O)c2O)C(=O)O[C@@H](C)[C@@H]1OC(=O)CC(C)C`, which Potency is on record?
Its Potency is 372 nM (active).

For `O=C(N[C@H]1CN2CCC1CC2)c1ccc(Cl)cc1`, which “viability” value is on record?
The value was 109% (inactive).

Which “viability” value does the source give for `C[C@]12CC[C@H]3[C@@H](CCC4=CC(=O)CC[C@@]43C)[C@H]1CC[C@H]2O` here?
The value was 96.6% (inactive).

With `COC[C@H]1OC(=O)c2coc3c2[C@@]1(C)C1=C(C3=O)[C@@H]2CC[C@H](O)[C@@]2(C)C[C@@H]1OC(C)=O` as the compound, how does the Potency read?
The Potency was 6620 nM (active).

With `CC(=CCCC1=CCC(C2=CC(=O)OC2O)OC1O)CCC1=C(C)CCCC1(C)C` (stereo not given) as the compound, how does the “viability” value read?
Its value is 133% (inactive).

Which Potency does the source give for `Cc1ccccc1-n1c(Cn2ncc3c(N)ncnc32)nc2cccc(C)c2c1=O` here?
The Potency was 118 nM (active).

With `C[C@]12Cc3cn[nH]c3C[C@@H]1CC[C@@H]1[C@H]2CC[C@@]2(C)[C@H]1CC[C@]2(C)O` as the compound, how does the “viability” value read?
The value was 97.4% (inactive).

For `COc1ccc2c(c[n+](C)c3c4cc5c(cc4ccc23)OCO5)c1OC`, which Potency is on record?
Its Potency is 7430 nM (active).

For `O=S(=O)(F)Cc1ccccc1`, which “viability” value is on record?
The value was 98.7% (inactive).

Which Potency does the source give for `C[C@@H]1CC[C@@]2(OC1)O[C@H]1C[C@H]3[C@@H]4CC=C5C[C@@H](O[C@@H]6O[C@H](CO)[C@@H](O[C@@H]7O[C@@H](C)[C@H](O)[C@@H](O)[C@@H]7O)[C@H](O)[C@@H]6O[C@@H]6O[C@@H](C)[C@H](O)[C@@H](O)[C@@H]6O)CC[C@]5(C)[C@@H]4CC[C@]3(C)[C@@H]1[C@H]2C` here?
The Potency was 2350 nM (active).

For `N#C[C@H](O[C@@H]1O[C@H](CO[C@@H]2O[C@H](CO)[C@H](O)[C@H](O)[C@H]2O)[C@H](O)[C@H](O)[C@H]1O)c1ccccc1`, which Potency is on record?
The Potency was 5900 nM (active).

With `c1ccc(CCCN2CCN(CCOC(c3ccccc3)c3ccccc3)CC2)cc1` as the compound, how does the “viability” value read?
Its value is 110% (inactive).

With `O=C(Nc1ccncc1)C(=O)c1cn(Cc2ccc(Cl)cc2)c2ccccc12` as the compound, how does the Potency read?
The Potency was 41.8 nM (active).

With `c1ccc2c(CN3CCNCC3)cccc2c1` as the compound, how does the “viability” value read?
Its value is 99.1% (inactive).

Which Potency does the source give for `CC[C@@H]1[C@@H](C)O[C@@](O)([C@@H](C)[C@H](O)[C@H](C)[C@H]2OC(=O)C=CC=C[C@@H](C)[C@@H]([C@@H](C)[C@@H](O)[C@H](C)[C@@]3(O)C[C@H](O[C@H]4C[C@H](O)[C@H](O)[C@H](C)O4)[C@H](CC)[C@@H](C)O3)OC(=O)C=CC=C[C@@H]2C)C[C@H]1O[C@H]1C[C@H](O)[C@H](O)[C@H](C)O1` here?
The Potency was 372 nM (active).

With `CC=C(C)C(=O)N[C@@H](c1ccccc1)[C@@H](O)C(=O)O[C@H]1C[C@@]2(O)[C@@H](OC(=O)c3ccccc3)[C@@H]3[C@]4(OC(C)=O)CO[C@@H]4C[C@H](O)[C@@]3(C)C(=O)[C@H](OC(C)=O)C(=C1C)C2(C)C` as the compound, how does the Potency read?
Its Potency is 1 nM (active).

With `CCc1c(C(=O)C(N)=O)c2c(OCC(=O)O)cccc2n1Cc1ccccc1` as the compound, how does the “viability” value read?
Its value is 135% (inactive).

With `O=c1[nH]c2ccc(Cl)cc2c(N[C@@H]2CN3CCC2CC3)c1-c1nc2ccccc2[nH]1` as the compound, how does the Potency read?
Its Potency is 935 nM (active).

Which Potency does the source give for `CCNC(=O)CC1N=C(c2ccc(Cl)cc2)c2cc(OC)ccc2-n2c(C)nnc21` (stereo not given) here?
Its Potency is 13200 nM (active).

For `C=CCON=C(C[C@H]1O[C@@H]2O[C@]3(C)CC[C@@H]4[C@H](C)CC[C@@H]([C@H]1C)[C@@]24OO3)[C@H]1O[C@@H]2O[C@]3(C)CC[C@H]4[C@H](C)CC[C@@H]([C@@H]1C)[C@@]24OO3`, which Potency is on record?
The Potency was 132 nM (active).

For `CCN(CC)C(=O)c1ccc(C2=CC3(CCNCC3)Oc3cccc(O)c32)cc1`, which “viability” value is on record?
The value was 117% (inactive).

Which “viability” value does the source give for `C[C@H]([C@H](O)CCC(C)(C)O)[C@H]1CC[C@@]2(O)C3=CC(=O)[C@@H]4C[C@@H](O)[C@@H](O)C[C@]4(C)[C@@H]3CC[C@]12C` here?
The value was 111% (inactive).

For `Cc1[nH]nc2ccc(-c3cncc(OC[C@@H](N)Cc4c[nH]c5ccccc45)c3)cc12`, which “viability” value is on record?
The value was 113% (inactive).

With `CC(C)N[C@@H]1CCn2c(=O)[nH]c3cccc(c32)[C@@H]1O` as the compound, how does the Potency read?
Its Potency is 6620 nM (active).

With `CC1=C(O)C(=O)C=C2C1=CC=C1[C@@]2(C)CC[C@@]2(C)[C@@H]3C[C@](C)(C(=O)O)CC[C@]3(C)CC[C@]12C` as the compound, how does the Potency read?
Its Potency is 1050 nM (active).

For `COc1ccc(CC2NCCc3cc(OC)c(OC)cc32)cc1OC` (stereo not given), which “viability” value is on record?
The value was 76.1% (inactive).

For `CC(C)(O)C=CC(=O)[C@](C)(O)[C@H]1[C@H](O)C[C@]2(C)[C@@H]3CC=C4[C@@H](C=C(O)C(=O)C4(C)C)[C@]3(C)C(=O)C[C@@]12C`, which Potency is on record?
Its Potency is 296 nM (active).

For `Oc1ccc2c3c1O[C@H]1c4[nH]c5c(c4C[C@@]4(O)[C@@H](C2)N(CC2CC2)CC[C@]314)C[C@@]1(O)[C@H]2Cc3ccc(O)c4c3[C@@]1(CCN2CC1CC1)[C@H]5O4`, which “viability” value is on record?
The value was 120% (inactive).

Which “viability” value does the source give for `COc1ccc2c(c1)[C@]13CCCCC1C(C2)N(C)CC3` (stereo not given in full) here?
Its value is 86.9% (inactive).

For `COc1ccc(C(=O)c2c(C)n(CCN3CCOCC3)c3cc(I)ccc23)cc1`, which Potency is on record?
Its Potency is 18700 nM (active).

With `CC(C)(O)C(=O)Nc1ccc([N+](=O)[O-])c(C(F)(F)F)c1` as the compound, how does the Potency read?
The Potency was 23500 nM (active).

For `Clc1ccccc1C(c1ccccc1)(c1ccccc1)n1cccn1`, which “viability” value is on record?
Its value is 134% (inactive).

For `CSCC[C@@H](NC(=O)[C@@H](Cc1ccccc1)NC(=O)CNC(=O)CNC(=O)[C@@H](N)Cc1ccc(O)cc1)C(=O)O`, which “viability” value is on record?
Its value is 146% (inactive).

With `C[C@@H]1O[C@@H](O[C@@H]2C=C3CC[C@@H]4[C@@H](CC[C@]5(C)[C@H](c6ccc(=O)oc6)CC[C@@]45O)[C@@]3(C)CC2)[C@H](O)[C@H](O)[C@H]1O` as the compound, how does the Potency read?
Its Potency is 9.3 nM (active).

For `CC[C@@]1(O)C(=O)OCc2c1cc1n(c2=O)Cc2cc3ccccc3nc2-1`, which Potency is on record?
Its Potency is 372 nM (active).

With `CC(=Cc1csc(C)n1)[C@@H]1C[C@H]2O[C@@H]2CCC[C@H](C)[C@@H](O)[C@@H](C)C(=O)C(C)(C)[C@@H](O)CC(=O)O1` as the compound, how does the Potency read?
Its Potency is 1 nM (active).

For `COc1cc([C@@H]2c3cc4c(cc3[C@@H](O)C3COC(=O)C32)OCO4)cc(OC)c1O` (stereo not given in full), which Potency is on record?
Its Potency is 8.3 nM (active).

Which Potency does the source give for `COc1ccc(N(C(=O)Oc2c(C)cccc2C)c2ccnc(Nc3ccc(N4CCN(C)CC4)cc3)n2)c(OC)c1` here?
Its Potency is 7430 nM (active).

For `CC(=O)N(C)c1cccc(-c2ccnc3c(C(=O)c4cccs4)cnn23)c1`, which Potency is on record?
Its Potency is 20900 nM (active).

Which “viability” value does the source give for `O=C(O)CNC(=O)c1c(O)c2ccccc2n(Cc2ccccc2)c1=O` here?
The value was 143% (inactive).
